# Screens from PubChem BioAssay.
# Only some compounds are listed: those with a hit (about 7.1% of all), similar ones and a draw of the others.
# ATXN2 expr inh – Primary qHTS for Inhibitors of ATXN expression; HEK-293 ATXN2-luciferase reporter, luminescence, 24 h; Potency, µM (top dose mostly 57 µM), most hits filed as inhibitors; actives 0.72% (n = 360,000); further: nearly all actives have a fitted effect of over 55% in size
#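 ATXN2-luciferase reporter cells (luciferase flanked by upstream and downstream ATXN2 gene portions) were treated 24 h at 37 °C with compounds at up to 57 uM. SteadyGlo luminescence gave expression; GF-AFC fluorescence gave viability.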
# ATXN viability – Viability Counterscreen for Primary qHTS for Inhibitors of ATXN expression. S2 cells (HEK-293 line with an ATXN2-luciferase reporter) viability, CellTiter-Fluor protease fluorescence, 24 h. Potency, µM (top dose mostly 56.7 µM), usual class: cytotoxic. actives 0.49% (n = 400,000). AID 651635, 2014; further: nearly all actives have a fitted effect of over 40% in size
# PINK1 expr mod – A Quantitative High throughput Screen to Identify Chemical Modulators of PINK1 Expression | PINK1 immunofluorescence, high-content cytometry, 24 h | Potency, µM (top dose mostly 76.6 µM), hits mostly activators | actives 0.2% (n = 410,000) | AID 624263, 2012; active means well fitted activation curve with a large enough effect; inconclusive means small, poorly fitted or top-dose-only effect; cell line not stated here; further: nearly all actives have a fitted effect of over 65% in size
#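 Cells are seeded, rested 12 hours, then given compound at five concentrations or DMSO for 24 hours. After fixation, blocking and antibody staining, PINK1 amount and mitochondrial localization are scored; CCCP serves as control.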
# SW480 rerep – A quantitative high throughput screen for small molecules that induce DNA re-replication in SW480 colon adenocarcinoma cells; Potency, µM (doses to about 46.1 µM), most hits filed as activators; AID 624297, 2012; SW480 DNA re-replication, Hoechst DNA content imaging, 48 h; actives 1.8% (n = 340,000); further: nearly all actives have a fitted effect of over 55% in size
#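 First, 250 cells per well were seeded. Next, compound or vehicle (23 nL) was pinned in, plates sat 48 hr at 37 C. Finally Hoechst was added for 40 min before fluorescence scanning.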
# IL-1B inflam inh – qHTS for Inhibitors of Inflammasome Signaling: IL-1-beta AlphaLISA Primary Screen; THP-1 LPS/ATP IL-1B secretion, AlphaLISA, 16 h; stronger effect = lower value; actives 4.7% (n = 360,000); AID 743279, 2014; activity change, % at 57.5 µM; in the data active means activity change below about -50%; inconclusive means mostly about -30% to -49%
#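 Secreted IL-1B measured by AlphaLISA bead assay after 16 h compound exposure of THP-1 cells; compounds (final up to 57.5 uM) added 1 h before LPS (250 ng/mL) and ATP (1.25 mM) stimulation; lower signal means less secretion.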
# MCF10A rereplic – A quantitative high throughput screen for small molecules that induce DNA re-replication in MCF 10a normal breast cells; MCF 10A DNA re-replication, Hoechst nuclear intensity, 48 h; Potency, µM (doses to about 46.1 µM), usual class: activators; actives 2.9% (n = 350,000); AID 624296, 2012; further: nearly all actives have a fitted effect of over 50% in size
# A number is an active result; . = inactive; ? = inconclusive; / = not tested or not shown; [ ] = remark or other dose. Unless noted, the call rests on the fitted dose curve; in most records, active means well fitted curve in the direction sought with a large enough effect; inconclusive means small, poorly fitted or top-dose-only effect, or another doubt; inactive means no such curve, though single readings can be large; an effect the other way counts as inactive or inconclusive.
SMILES,ATXN2 expr inh,ATXN viability,PINK1 expr mod,SW480 rerep,IL-1B inflam inh,MCF10A rereplic
CCOc1ccc(NC(=O)CN(C)C(=O)c2cc3c(s2)CCC(C)C3)cc1OCC (configuration not stated),.,.,.,.,.,.
Cc1nnnn1/C(=C\c1ccccc1)C(=O)OCC(=O)Nc1ccc(Cl)cc1F,?,?,.,?,-111,?
COc1cccc(CN(C)C(=O)c2ccc(OCC(=O)Nc3cccc(C(F)(F)F)c3)c(OC)c2)c1,?,.,.,.,-62,.
O=C(NNc1ncc(C(F)(F)F)cc1Cl)c1ccc(Cl)c(Cl)c1,.,.,.,.,.,.
COC(CNC(=O)C1CCCN(S(=O)(=O)c2c(C)noc2/C=C/c2cccs2)C1)OC (configuration not stated),.,?,.,.,.,3.7µM
O=C1NC(=O)C(=Cc2ccc3c(c2)OC(F)(F)O3)S1,.,/,/,/,/,/
O=C(O)c1cccc(CN2C(=O)S/C(=C/c3ccccc3[N+](=O)[O-])C2=O)c1,.,.,.,?,-82.0,?
Cc1cc(/C=N/NC(N)=S)c(C)n1-c1ccc(Cl)c(Cl)c1,.,?,.,18µM,.,26µM
O=C(Cc1ccc(OCCC2CCCCC2)cc1)NO,/,/,.,/,/,/
c1ccc(CCNc2nc(-c3ccncc3)cs2)cc1,.,.,.,.,-59.6,?
COc1cccc(NC(=O)C2CCN(S(=O)(=O)c3c(C)noc3/C=C/c3cccs3)CC2)c1,/,/,.,/,/,/
COCCCn1c(SCC(=O)Nc2ccccc2OC)nc2c(sc3ccccc32)c1=O,/,/,.,/,/,/
CCCCc1c(-c2ccccc2OC)ncn1CCc1cccc(Cl)c1,.,/,?,/,.,/
Cc1nc(CC(=O)NCC2Cc3cc(F)cc(-c4ccc(F)c(C)c4)c3O2)cs1 (configuration not stated),/,.,.,/,/,/
O=C1CC(c2ccc(Cl)cc2)CC(=O)C1CS(=O)(=O)c1ccccc1 (configuration not stated),.,.,.,.,-58.4,?
COC1=CC(=O)C(C2CC(=O)c3c(O)cc(O)cc3O2)=CC1=O (configuration not stated),?,/,.,?,-96.9,.
C=CCN1C(=O)c2cccc3c(N4CCCCC4)ccc(c23)C1=O,.,/,.,?,.,16.4µM
CCN(CC)c1ccc2c(O)cc(=O)oc2c1,.,.,.,.,.,.
C[C@@H](Oc1ccc2[nH]nc(C=Cc3cnn(CCO)c3)c2c1)c1c(Cl)cncc1Cl,22µM,/,/,/,/,/
COc1ccccc1NC(=O)c1sc2nc(-c3ccco3)ccc2c1N,.,/,.,.,.,15µM
CCOC(=O)N1CCc2c(sc3c2c(=O)n(-c2ccc(CC)cc2)c(=O)n3Cc2ccc(F)cc2Cl)C1,/,/,.,/,/,/
COc1ccc(CNC(=O)C2CCN(S(=O)(=O)c3c(C)n[nH]c3C)CC2)cc1,.,.,.,.,.,.
O=C(NCc1ccc(F)cc1)C1CCCN(c2ncnc3onc(-c4ccc(F)cc4)c23)C1 (configuration not stated),.,.,.,/,/,/
O=C(NCc1ccc2c(c1)OCO2)c1ccc2c(c1)N(Cc1cccc(Cl)c1)C(=O)c1ccccc1S2=O (configuration not stated),/,/,.,/,/,/
Cc1oc(-c2ccc(C(=O)N(C)Cc3ccccc3)cc2)nc1CN1CCc2ccccc21,.,?,.,/,/,/
SMILES,ATXN2 expr inh,ATXN viability,PINK1 expr mod,SW480 rerep,IL-1B inflam inh,MCF10A rereplic
O=C(Nc1ccc(NC(=O)c2ccco2)cc1)c1ccco1,.,.,.,.,.,.
COc1ccc(-c2oc3ncnc(NCCCN(C)C)c3c2-c2ccc(OC)cc2)cc1,?,?,.,?,-64,.
Cc1cccc2cc(/C=N/NC(=O)c3ccccc3O)c(Cl)nc12,.,?,?,/,.,7.3µM
COc1ccc(NC(=O)C/C(C)=N/NC(=O)c2ccccn2)c(OC)c1,.,.,.,.,.,.
CCn1ncc(CN2CCCC(C(=O)c3cccc(OC(C)C)c3)C2)c1C (configuration not stated),/,.,.,.,.,23.1µM
CC(C)(C)OC(=O)NCC(=O)Oc1cc2oc(=O)cc(-c3ccccc3)c2cc1Cl,.,/,.,20.6µM,.,23.1µM
O=C1CCCC(=NCc2ccco2)C1,.,.,.,.,.,.
